Results as given in PubChem BioAssay (NCI).
About 83,000 compounds went through this panel and 20% of them were active in at least one assay; those are over-represented in the sample as a whole.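 Negative percent growth values reflect cell death: -40 means 40% of the cells present at the start died, and -100 means all died.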 The source made the active and inactive calls. Rule for the calls: active = growth percent below 10; inactive = the rest.

Tests used:
Assay in all cases: NCI-60 one-dose screen, 48 h (100 = growth as untreated, 0 = no growth, -100 = all killed)
[1] = test system: NCI-H23 lung; conditions: 10 µM unless noted
[2] = test system: NCI-H226 lung; conditions: 10 µM unless noted
[3] = test system: NCI-H322M lung; conditions: 10 µM unless noted
[4] = test system: HOP-62 NSCLC; conditions: 10 µM unless noted
[5] = test system: NCI-H460 lung; conditions: 10 µM unless noted
[6] = test system: NCI-H522 lung; conditions: 10 µM unless noted
[7] = test system: A549/ATCC NSCLC; conditions: 10 µM unless noted
[8] = test system: 786-0 renal; conditions: 10 µM unless noted
[9] = test system: DU-145 prostate; conditions: 10 µM unless noted
[10] = test system: K-562 leukemia; conditions: 10 µM unless noted
[11] = test system: MALME-3M melanoma; conditions: 10 µM unless noted
[12] = test system: MDA-MB-231 breast; conditions: 10 µM unless noted
[13] = test system: RXF 393 renal; conditions: 10 µM unless noted
[14] = test system: SF-268 CNS; conditions: 10 µM unless noted
[15] = test system: SF-295 CNS; conditions: 10 µM unless noted
[16] = test system: SF-539 CNS; conditions: 10 µM unless noted
[17] = test system: UACC-257 melanoma; conditions: 10 µM unless noted
[18] = test system: M14 melanoma; conditions: 10 µM unless noted
[19] = test system: HOP-92 NSCLC; conditions: 10 µM
[20] = test system: COLO 205 colon; conditions: 10 µM unless noted

Measured: growth

COc1ccc(OC)c(-c2nc(SCC(=O)c3ccc(Br)cc3)nc(Nc3ccc(S(N)(=O)=O)cc3)c2C#N)c1
inactive: [1] 58.4% | [2] 50% | [3] 81.7% | [4] 48.4% | [5] 20.8% | [6] 48% | [7] 67.4% | [8] 41.4% | [9] 55.2% | [10] 22.5% | [11] 50.2% | [12] 63% | [13] 17.3% | [14] 56.7% | [15] 33.1% | [16] 28.4% | [17] 56.9% | [18] 42.5%

CCNC(=O)Oc1ccc(/C(=C(/C)c2ccccc2)c2ccc(OCCN3CCCCCC3)cc2)cc1
active: [4] 6.15% | [5] -67.3% | [19] -12.8% | [8] -91.7% | [20] -75.7% | [10] 2.41% | [11] -70.8% | [12] 6.37% | [13] -7.37% | [15] -1.08% | [16] -74.5% | [17] -48.9% | [18] -80.3%
inactive: [2] 55% | [3] 71.1% | [6] 63.8% | [7] 36.1% | [9] 38.7% | [14] 31.8%

O=C(Nc1ccc(F)c(F)c1)c1cc(-c2ccc(F)cc2F)ccc1O
inactive: [4] 19% | [20] 82.1% | [9] 18.5% | [10] 12.2% | [14] 16.3% | [16] 12.5%
active: [2] 3.67% | [3] 3.88% | [5] 2.98% | [19] -19% | [6] -1.71% | [7] 8.98% | [8] 9.53% | [11] -13.9% | [12] 4.13% | [13] -28.1% | [15] -23.4% | [17] -9.01%

COc1ccc(/C=N/NC2=NC3C(S2)N(C)C(=O)N3C)cc1 (stereo not drawn)
inactive: [2] 57.9% | [3] 47.5% | [4] 29.1% | [19] 30.7% | [7] 48.6% | [8] 43.9% | [9] 25.2% | [11] 39% | [12] 44.9% | [14] 47.6% | [15] 10.6% | [17] 79.8% | [18] 32.5%
active: [5] 9.74% | [6] -9.16% | [20] 7.48% | [10] 9.56% | [13] -19.3% | [16] 2.22%

COc1cc(Nc2c(C#N)cnn3cc(-c4cnn(CC(C)(C)O)c4)cc23)ccc1Cl
active: [13] -20.3% | [16] 8.69%
inactive: [2] 42.1% | [3] 41.9% | [4] 45.6% | [5] 59.7% | [19] 58.1% | [6] 15% | [7] 52.4% | [8] 34.7% | [20] 75.9% | [9] 47.6% | [10] 12.9% | [11] 67.5% | [12] 65.4% | [14] 56.5% | [15] 63% | [17] 81.7%

C#Cc1nc(C(C)=O)cs1
inactive: [2] 99.7% | [3] 106% | [4] 103% | [5] 106% | [19] 111% | [6] 92.1% | [7] 108% | [8] 98.6% | [20] 115% | [9] 109% | [10] 90.6% | [11] 105% | [12] 103% | [13] 95.6% | [14] 105% | [15] 106% | [16] 99.1% | [17] 107%

NC/C(=C/F)COc1ccc2nc(NCc3cccnc3)oc2c1
inactive: [1] 92.8% | [2] 94.3% | [3] 111% | [4] 77% | [5] 98.8% | [7] 95.3% | [8] 92.5% | [20] 111% | [9] 95% | [10] 109% | [11] 108% | [12] 96% | [13] 66.9% | [14] 93.2% | [15] 99.9% | [16] 91.9% | [17] 95.9% | [18] 103%

CCCSc1nc(Nc2ccc(/C(C)=N\NC(N)=S)cc2)c(C#N)c(-c2ccccc2)n1
inactive: [2] 49.4% | [3] 84.3% | [4] 84.2% | [5] 32.7% | [6] 85.2% | [7] 43.7% | [8] 60.3% | [20] 79.9% | [9] 66.3% | [10] 56.5% | [11] 97.9% | [12] 72.9% | [14] 103% | [15] 51.8% | [16] 36.4% | [17] 105% | [18] 99.6%
active: [19] -8.02% | [13] -4.63%

COc1cccc(/C=C(/C)c2ccc3cccc(OC)c3[o+]2)c1O
inactive: [2] 103% | [3] 98.8% | [4] 106% | [5] 102% | [19] 91% | [6] 93.6% | [7] 102% | [8] 98.5% | [20] 118% | [9] 107% | [10] 97.2% | [11] 105% | [12] 89.8% | [14] 95.3% | [15] 101% | [16] 103% | [17] 110%

O=C(CSc1nc2ccccc2c(=O)n1-c1ccccc1)Nc1ccc(-c2nc3ccc([N+](=O)[O-])cc3[nH]2)cc1
inactive: [2] 82% | [3] 97.8% | [4] 99.1% | [5] 63.5% | [19] 99.1% | [6] 75.2% | [7] 93.4% | [8] 95.2% | [20] 110% | [9] 84.2% | [10] 42.7% | [11] 71.1% | [12] 76.8% | [13] 64.5% | [14] 76.2% | [15] 103% | [16] 78.2% | [17] 95.8% | [18] 93.3%
